Test results: publication PMC12670160, “A drug-repurposing screen of FDA- and EMA-approved drugs identifies two NF-κB inhibitors active against eumycetoma” (Journal of Antimicrobial Chemotherapy, 2025)
Structures can show the parent of a compound that is named as a salt. Where two headings read alike, the source gives them in different places. Screen size: about 5,300 compounds; about 130 (2.5%) showed an effect of 50% or more. Shown is part of a subset that was picked to be rich in strong results.

System: M. mycetomatis strain mm55
Details: primary screen, metabolic activity vs growth control, 96 h, 2 µM, inhibitor

Compound	% viability	% viability (Madurella mycetomatis metabolic activity at 2µM (%))
COc1cc2c(NC3CCN(C)CC3)nc(N3CCCN(C)CC3)nc2cc1OCCCN(C)C [ONC0000276, unc0224]	85.54%	
N[C@H](Cc1c[nH]cn1)C(=O)O [ONC0001939, dhistidine]	75.44%	
CC(=O)Nc1ccc(OCC(O)CNC(C)C)cc1 (stereo not drawn) [ONC0002176, practolol]	73.91%	
CC[C@]12CCCN3CCc4c(n(c5ccccc45)C(=O)C1)[C@@H]32 [ONC0003441, eburnamonine]	44.28%	
CSc1ccc([C@H]2CN3CCC[C@H]3c3ccccc32)cc1 [ONC0000925, mcn5652]	74.54%	
CCOC(=O)Nc1cc2c(c(N)n1)NC(c1ccccc1)=C(C)N2 [ONC0002128, mivobulin]	3.846%	
CCC(C)CC(C)CCCCCCCCC(=O)N[C@H]1C[C@@H](O)[C@@H](NCCN)NC(=O)[C@@H]2[C@@H](O)CCN2C(=O)[C@H]([C@H](O)CCN)NC(=O)[C@H]([C@@H](O)[C@H](O)c2ccc(O)cc2)NC(=O)[C@@H]2C[C@@H](O)CN2C(=O)[C@H]([C@@H](C)O)NC1=O (stereo partly drawn) [ONC0002201, caspofungin acetate]	69.7%	
COc1ccc(NS(=O)(=O)c2sc3ccc(Cl)cc3c2C)cc1N1CCNCC1 [ONC0005236, sb 271046]	123.6%	
Cc1coc2c1C(=O)C(=O)c1c-2ccc2c1CCCC2(C)C [ONC0005254, tanshinone iia tanshinone b]	103.2%	
Nc1nc2nc[nH]c2c(=S)[nH]1 [ONC0003925, tioguanine]	107.9%	
CNCCN(C)Cc1c[nH]nc1-c1ccc(O[C@H]2C[C@H](OCCC3CCOCC3)C2)cc1.Cl [ONC0000962, epz020411 hydrochloride]	79.33%	
COc1ccc(NS(=O)(=O)c2ccc(N)cc2)nn1 [ONC0000622, sulfamethoxypyridazine]	113.3%	
Ac-PHSCN-NH2 [ONC0000745, atn161 trifluoroacetate salt]	72.86%	
Cc1c(S(=O)(=O)O)oc2c1C(=O)C(=O)c1c-2ccc2c1CCCC2(C)C [ONC0003377, sodiumtanshinoneiiasulfonate]	55.5%	
CC(C)N[C@@H]1CCn2c(=O)[nH]c3cccc(c32)[C@H]1O [ONC0001941, zilpaterolhcl]	67.69%	
COc1ccc2c(NC(=O)Nc3cccc(C(F)(F)F)n3)ccnc2c1 [ONC0002529, a1070722]	76.76%	
c1ccc(C(O[C@@H]2CCCN(CCc3ccc4c(c3)OCO4)C2)c2ccccc2)cc1 [ONC0003094, zamifenacin]	77.83%	
C[N+](C)(C)[C@@H](Cc1c[nH]c(=S)[nH]1)C(=O)O [ONC0003509, lergothioneine]	51.74%	
COc1ccc(S(=O)(=O)Nc2cc(Cl)cc(Cl)c2OC)cc1N1CCNCC1 [ONC0000041, sb399885]	47.84%	
C[C@@]1(O)[C@H](O)[C@@H](CO)O[C@H]1n1cnc2c(=O)[nH]c(N)nc21 [ONC0005603, 2cmethylguanosine]	96.86%	

Compound	% viability	% viability (Madurella mycetomatis metabolic activity at 2µM (%))
CC(C)(S)C(=O)N[C@@H](CS)C(=O)O [ONC0003276, bucillamine]	45.36%	
CC1(C)Oc2ccc(C#N)cc2[C@H](N(Cc2ncc[nH]2)c2ccc(Cl)cc2)[C@H]1O [ONC0001872, bms191095]	47.09%	
CC(CN(C)C)CN1c2ccccc2Sc2ccccc21 (stereo not drawn) [ONC0003228, trimeprazine tartrate]		94.09%
Nc1ncnc2c1c(-c1cccc(OCc3ccccc3)c1)cn2C1CC(CN2CCCC2)C1 (stereo in doubt) [ONC0000263, nvpadw742]	57.9%	
Nc1nc2nn[nH]c2c(=O)[nH]1 [ONC0002792, azaguanine8]	265.7%	
C=CC(=O)N1CCCC(n2c(=O)n(-c3ccc(Oc4ccccc4)cc3)c3c(N)ncnc32)C1 (stereo not drawn) [ONC0004392, ono4059]	98.71%	
CC(=O)[C@H]1CC[C@H]2[C@@H]3CC=C4C[C@@H](O)CC[C@]4(C)[C@H]3CC[C@]12C [ONC0003199, pregnenolone]	77.25%	
COc1ccc(NS(=O)(=O)c2ccc(N=Nc3ccc(O)c(C(=O)O)c3)cc2)nn1 [ONC0003399, salazodine]	47.95%	
CCCCOc1ccc(CC(=O)NO)cc1 [ONC0000683, bufexamac]	91.55%	
Cc1cc(O)c(-c2ccc([C@@H](C)CN)cc2)c2c1[nH]c(=O)c1sccc12 [ONC0001173, ots514]	81.93%	
CCC(C/C=C/c1ccccc1)(c1ccccc1)N(C)CC1CC1 (stereo not drawn) [ONC0003075, igmesine]	61.21%	
CC1=CC(=C(c2ccc(N)cc2)c2ccc(N)cc2)C=CC1=N [ONC0002809, basic fuchsin]	79.53%	
O=C(c1ccc(Cl)cc1)N(Cc1ccccc1)C1CCCCC1 [ONC0001245, fpszm1]	58.23%	
COc1ccc(/C=C/C(=O)O)cc1 [ONC0003824, trans4methoxycinnamicacid]	65.15%	
O=C1NCN(c2ccccc2)C12CCN(CCCC(c1ccc(F)cc1)c1ccc(F)cc1)CC2 [ONC0003520, fluspirilene]	48.06%	
O=C(O)COc1ccc(OCCNC[C@H](O)COc2ccccc2)cc1 [ONC0002275]	78.74%	
CCOC(=O)c1ccc(NC2CCCCC2)c(N)c1 [ONC0000320, ferrostatin1]	39.11%	
CN1CCN(C(=O)CN[C@@H]2C[C@H]2c2ccc(OCc3ccccc3)cc2)CC1 [ONC0000424, rn1]	85.6%	
O=C(O)c1cc(/N=N/c2ccc(S(=O)(=O)Nc3ccccn3)cc2)ccc1O [ONC0000599, sulfasalazine]	109.1%	
